In PubChem BioAssay AID1671202 (University of Kansas High Throughput Screening Laboratory, 2021):
“And” between values parts separate entries of the source, which are not always exact repeats. Equal entries are not always repeated. Screen size: about 190,000 compounds; about 6,900 (3.6%) were called active. No stated cut-off is given here; in the data, active means inhibition above about 50%; inactive means the rest. Shown is part of a subset that was picked to be rich in actives.

What follows are compounds tested against Huntingtin (Homo sapiens) (UniProt P42858) (assay: mutant huntingtin-calmodulin interaction inhibitors – biochemical, AlphaScreen, primary screen (AID 1671202;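 further: 0% = both proteins with DMSO and 100% = one protein alone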)). Details: AlphaScreen His-mHTT/GST-CaM binding, luminescence; at 15 µM, active compounds read high.
Chain of Huntingtin (Homo sapiens) (P42858 whole entry, looked up, stated change not applied): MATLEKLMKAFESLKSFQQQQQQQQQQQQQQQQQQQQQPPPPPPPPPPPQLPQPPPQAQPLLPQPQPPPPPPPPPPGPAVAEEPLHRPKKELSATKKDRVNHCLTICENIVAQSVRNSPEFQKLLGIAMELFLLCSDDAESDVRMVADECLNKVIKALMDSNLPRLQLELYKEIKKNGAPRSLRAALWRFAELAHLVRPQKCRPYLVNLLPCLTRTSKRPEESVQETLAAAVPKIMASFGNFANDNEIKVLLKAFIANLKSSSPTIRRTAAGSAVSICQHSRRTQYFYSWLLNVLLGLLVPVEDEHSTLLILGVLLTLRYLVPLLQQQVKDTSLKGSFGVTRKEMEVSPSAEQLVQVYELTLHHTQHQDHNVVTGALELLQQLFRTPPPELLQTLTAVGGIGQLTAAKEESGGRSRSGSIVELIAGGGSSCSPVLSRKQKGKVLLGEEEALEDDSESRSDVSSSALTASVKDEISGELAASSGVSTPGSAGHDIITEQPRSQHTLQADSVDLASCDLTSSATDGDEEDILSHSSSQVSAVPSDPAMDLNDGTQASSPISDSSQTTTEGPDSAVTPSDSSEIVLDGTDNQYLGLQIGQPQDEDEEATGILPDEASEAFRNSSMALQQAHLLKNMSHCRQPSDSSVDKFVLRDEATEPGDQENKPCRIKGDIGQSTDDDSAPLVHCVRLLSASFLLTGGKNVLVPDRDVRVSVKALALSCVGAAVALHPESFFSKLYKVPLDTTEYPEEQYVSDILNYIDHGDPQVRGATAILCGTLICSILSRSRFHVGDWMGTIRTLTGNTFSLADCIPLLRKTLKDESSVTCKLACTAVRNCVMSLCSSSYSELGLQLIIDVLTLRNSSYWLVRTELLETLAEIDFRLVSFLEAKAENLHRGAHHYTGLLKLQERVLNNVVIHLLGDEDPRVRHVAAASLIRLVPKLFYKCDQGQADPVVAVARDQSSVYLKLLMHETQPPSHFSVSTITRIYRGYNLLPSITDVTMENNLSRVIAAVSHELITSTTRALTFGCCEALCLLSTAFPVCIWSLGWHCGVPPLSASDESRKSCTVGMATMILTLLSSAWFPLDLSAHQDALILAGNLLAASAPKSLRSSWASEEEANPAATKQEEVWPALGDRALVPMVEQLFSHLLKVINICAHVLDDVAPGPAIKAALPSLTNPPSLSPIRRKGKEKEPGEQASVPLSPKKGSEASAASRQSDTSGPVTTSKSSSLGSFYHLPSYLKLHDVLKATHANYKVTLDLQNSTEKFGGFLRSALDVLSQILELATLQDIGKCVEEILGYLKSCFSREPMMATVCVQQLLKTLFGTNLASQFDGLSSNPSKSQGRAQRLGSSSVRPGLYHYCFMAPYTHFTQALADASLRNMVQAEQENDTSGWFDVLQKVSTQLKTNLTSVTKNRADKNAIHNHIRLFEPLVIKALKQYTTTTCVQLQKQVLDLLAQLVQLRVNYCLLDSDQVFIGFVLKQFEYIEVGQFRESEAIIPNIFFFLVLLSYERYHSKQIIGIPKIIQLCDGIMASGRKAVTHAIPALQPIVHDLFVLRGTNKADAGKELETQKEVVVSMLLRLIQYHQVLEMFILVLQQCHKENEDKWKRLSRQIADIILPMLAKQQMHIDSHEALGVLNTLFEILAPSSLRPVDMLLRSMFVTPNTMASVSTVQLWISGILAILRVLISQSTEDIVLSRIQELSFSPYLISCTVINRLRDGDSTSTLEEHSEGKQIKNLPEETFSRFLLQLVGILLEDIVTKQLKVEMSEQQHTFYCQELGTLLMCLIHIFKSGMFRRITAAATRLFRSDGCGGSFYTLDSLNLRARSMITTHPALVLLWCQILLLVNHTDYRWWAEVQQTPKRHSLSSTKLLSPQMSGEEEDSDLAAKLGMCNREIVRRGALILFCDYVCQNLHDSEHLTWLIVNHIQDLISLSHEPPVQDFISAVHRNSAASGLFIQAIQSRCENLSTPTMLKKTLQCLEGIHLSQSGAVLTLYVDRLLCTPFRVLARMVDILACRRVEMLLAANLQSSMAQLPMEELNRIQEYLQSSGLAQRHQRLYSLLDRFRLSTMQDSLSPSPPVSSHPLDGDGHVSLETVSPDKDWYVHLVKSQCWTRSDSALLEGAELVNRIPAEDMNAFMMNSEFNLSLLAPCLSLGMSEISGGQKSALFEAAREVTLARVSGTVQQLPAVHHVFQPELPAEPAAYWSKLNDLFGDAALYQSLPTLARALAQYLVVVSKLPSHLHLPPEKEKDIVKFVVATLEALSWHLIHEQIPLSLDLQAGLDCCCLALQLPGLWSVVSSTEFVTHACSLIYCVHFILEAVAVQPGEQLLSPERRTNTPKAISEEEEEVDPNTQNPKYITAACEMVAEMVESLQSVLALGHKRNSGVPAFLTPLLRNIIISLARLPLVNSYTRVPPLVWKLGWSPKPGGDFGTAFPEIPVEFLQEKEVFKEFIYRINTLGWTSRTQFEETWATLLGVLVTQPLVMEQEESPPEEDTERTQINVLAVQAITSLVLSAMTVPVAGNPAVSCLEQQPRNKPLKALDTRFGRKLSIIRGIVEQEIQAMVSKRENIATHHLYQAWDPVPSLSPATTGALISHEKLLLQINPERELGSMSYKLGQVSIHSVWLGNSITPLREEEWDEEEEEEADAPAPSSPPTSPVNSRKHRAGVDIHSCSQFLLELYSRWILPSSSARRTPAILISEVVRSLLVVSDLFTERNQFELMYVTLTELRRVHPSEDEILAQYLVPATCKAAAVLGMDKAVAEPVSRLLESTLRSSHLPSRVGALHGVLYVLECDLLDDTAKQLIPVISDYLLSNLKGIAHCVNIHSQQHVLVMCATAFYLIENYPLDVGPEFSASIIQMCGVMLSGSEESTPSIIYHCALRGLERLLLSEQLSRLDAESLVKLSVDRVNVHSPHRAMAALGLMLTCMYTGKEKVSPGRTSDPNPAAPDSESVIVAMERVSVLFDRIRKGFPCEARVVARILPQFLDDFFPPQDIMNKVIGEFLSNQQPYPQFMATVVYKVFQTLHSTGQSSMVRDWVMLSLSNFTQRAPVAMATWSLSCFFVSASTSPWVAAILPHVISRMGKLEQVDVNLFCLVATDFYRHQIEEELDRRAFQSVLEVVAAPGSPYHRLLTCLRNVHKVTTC
For `COc1ccccc1N1CCN(Cc2cc(OC)c3c(c2)OCO3)CC1`, the inhibition was 4.1% (inactive).
With `O=C(N1CCOCC1)[n+]1ccc(/C=C/c2ccc(Cl)cc2)cc1` the inhibition was 8% (inactive).
In the case of `CC(C)(C)C1=CC(=Nc2ccccc2N)C=C(C(C)(C)C)C1O` (stereo unspecified), the inhibition is reported as 97% (active).
With `Cn1c(=O)c2c(-c3ccccc3)n(-c3cccc([N+](=O)[O-])c3)cc2n(C)c1=O` the inhibition was 38% (inactive).
In the case of `CC(=O)N1CCc2[nH]c3ccc(C(=O)NC4CCCCC4)cc3c2C1`, the inhibition is reported as 9.6% (inactive).
`COc1ccc(C2=NC(c3ccncc3)=Nc3ccc(Br)cc3N2)cc1` was tested, and the inhibition was 50.3% (active).
For `CCC(C)NC(=O)Cn1cnc2c(oc3ccccc32)c1=O` (stereo unspecified), the inhibition was -6.1% (inactive).
In the case of `CC(C)C1C(=O)N(Cc2cn(CCC3OCCO3)nn2)CCS(=O)(=O)N1Cc1ccc(-c2ccccc2C(F)(F)F)cc1` (stereo unspecified), the inhibition is reported as 43.5% (inactive).
For `Cc1ccc(-c2nnc(C(=O)c3ccccc3)o2)cc1`, the inhibition was 0.5% (inactive).
`Cc1ccccc1NC(=O)N1CCC(c2cc(N)on2)CC1` was tested, and the inhibition was -11.4% (inactive).
With `CC(NC(=O)C1CCN(c2nccn3nc(-c4ccccc4)cc23)CC1)c1ccc(F)cc1` (stereo unspecified) the inhibition was -3.07% (inactive).
With `CC(=O)N(C)CC(=O)N1N=C(c2cccs2)CC1c1ccccc1Cl` (stereo unspecified) the inhibition was 1.2% (inactive).
With `Cc1nc(-c2ccc(C(=O)Nc3ccc(C)c(F)c3)cc2)cs1` the inhibition was -6% (inactive).
`N#Cc1cccc(S(=O)(=O)NCCC2CCN(C(=O)c3ccccc3)CC2)c1` was tested, and the inhibition was 34.6% (inactive).
In the case of `COc1ccc(C2=NN(C(C)=O)C(c3cc4cc(C)ccc4nc3Cl)C2)cc1OC` (stereo unspecified), the inhibition is reported as -3% (inactive).
`Cc1cc(OC(=O)C=Cc2ccccc2)c([N+](=O)[O-])c(=O)[nH]1` was tested, and the inhibition was 7.1% (inactive).
With `Cc1nnc(NC(=O)CSc2nc(C(C)C)ccc2C#N)s1` the inhibition was -5% (inactive).
For `Cc1ccc(N2CC(C(=O)N(C)C(C)C)CC2=O)cc1` (stereo unspecified), the inhibition was -4.2% (inactive).
`COC(=O)c1ccc(Cl)cc1NC(=O)N1CCOc2ccccc21` was tested, and the inhibition was -2.93% (inactive).
For `Cc1ccccc1NC(NC(=O)c1cccc([N+](=O)[O-])c1)C(Cl)(Cl)Cl` (stereo unspecified), the inhibition was 48% (inactive).
With `Cc1ccc(C)c(NC(=O)c2cc3n(n2)CCCN(Cc2ccccc2)C3=O)c1` the inhibition was -4.93% (inactive).
For `O=S1(=O)CC(N2CCC(Cc3ccccc3)CC2)CN1Cc1ccccc1` (stereo unspecified), the inhibition was 19.9% (inactive).
For `CCOc1cc(/C=C2\NC(=O)NC2=O)cc(Cl)c1OCc1ccc([N+](=O)[O-])cc1`, the inhibition was 74% (active).
With `N#C/C(=C\C=C\c1ccccc1)c1nc2ccccc2[nH]1` the inhibition was 75% (active) and 58% (active).
`CC(C)SCC(=O)Nc1nc(CC(=O)O)cs1` was tested, and the inhibition was 1.9% (inactive).
In the case of `O=C(Cc1ccccc1)ON=C1C=CC(=NOC(=O)c2ccccc2)C=C1`, the inhibition is reported as 14% (inactive).
